{"source": "PubChem BioAssay AID720534", "about": "(National Center for Advancing Translational Sciences (NCATS), 2013)", "note": "The campaign covered roughly 1,600 compounds. About 990 (62%) were called active. Roughly 30% stayed inconclusive and do not appear here. Calls follow the shape of the dose curve; as a rule, active = well fitted inhibition curve with a large enough effect; inconclusive = small, poorly fitted or top-dose-only effect; inactive = no such curve, though single readings can be large or run the other way. So high a share suggests a set chosen from earlier hits. This excerpt belongs to a sample that is enriched for actives. Potency is read from the fitted curve at half-maximal effect."}
{"assay": "qHTS for Inhibitors of TGF-b: Confirmation of Cherry Picks; also: nearly all actives have a fitted effect of over 65% in size", "conditions": "HepG2 CAGA-GFP TGF-b reporter, GFP fluorescence, 18 h; cells stimulated with TGF-beta, 500 pg/mL", "text": "TGF-b is a main component in the TGF-b signaling pathway which plays diverse roles in cellular and development pathways. TGF-b is mediated through transcription factors called \"Smads\". Although the Smad-dependent pathway is the primary canonical TGF-b signaling mode, TGF-b1 can also activate alternative signaling pathways, including those involving MAPK (ERK, JNK and p38). This interaction may mediate or enhance Smad-dependent responses, or can exert Smad-independent effects. The complexity of this signaling cascade allows the TGF-b superfamily to perform unique, overlapping or redundant functions. We believe that targeting the TGF-beta pathway at the Smad-transcription factor level may eliminate the consequences of disrupting the entire pathway and offer specificity without affecting other signaling pathways. Smad3 is the primary transducer of TGF-b's signals and Smad3 regulates many functions attributed to TGF-b signaling. We hypothesize that Smad3 inhibitors will selectively eliminate Smad3-specific TGF-beta signals without undesired off-target effects. We aim to identify Smad3-small molecule antagonists using a quantitative high throughput screening (qHTS) approach. In this assay, hits identified from the primary screen were re-tested. MH087449NIH Chemical Genomics Center [NCGC] NIH Molecular Libraries Probe Centers Network [MLPCN] MLPCN Grant: MH087449 Assay Submitter (PI): Sushil Rane, National Institute of Diabetes and Kidney Diseases\nSuspensions of trypsinized HEPG2 CAGA-GFP cells were dispensed into white, tissue culture-treated, solid 1536-well plates at 5uL/well (1000 cells/well final concentration) in DMEM medium supplemented with 1% FBS. Plates were incubated at 37 degrees C for 2 hours, after which 23 nL of compounds or DMSO were delivered to each well using a pin tool. One uL of recombinant TGF-beta in DMEM (1% FBS) was then dispensed (500 pg/mL final concentration), and plates were incubated at 37 degrees C for 18 hours. The plates were measured on an Acumen eX3 Explorer plate reader for GFP fluorescence (ex488/em500-530). GFP values were calculated by determining the mean GFP fluorescence of individual cells, and compiling these values for each well to determine a total well GFP signal. The %Activity was determined from the corrected fluorescence values. A titration of the known TGF-B inhibitor SB431542 was included to monitor plate performance, while unstimulated HEPG2 (-TGF-B) control wells were used to normalize %Activity of identified inhibitors; unstimulated wells corresponded to 100%Activity (full inhibition), while stimulated cell controls (+DMSO) were used to normalize 0%Activity (no inhibition). Concentration-response curves were fitted to the signals arising from the resulting fluorescence. The concentration-effect curves were then classified based on curve quality (r2), response magnitude and degree of measured activity, and compounds were subsequently categorized based on their curve class."}
{"smiles": "CN(C(=O)c1cccc(NC(=O)Cc2cccc([N+](=O)[O-])c2)c1)C1CCCCC1", "Potency": "13 µM (active)"}
{"smiles": "COC(=O)C1=C(c2cc3ccccc3o2)C[C@@H]2CC[C@H]1N2C(=O)NC1CCCCC1", "Potency": "20.6 µM (active)"}
{"smiles": "CC[C@H]1CN2CCc3cc(OC)c(OC)cc3[C@@H]2C[C@@H]1C[C@H]1NCCc2cc(OC)c(OC)cc21", "Potency": "0.0231 µM (active)"}
{"smiles": "CCC(C)(O)C(=O)OC1C(=O)OC2CC3C(C)=CC(=O)C(O)C3(C)C3C4(O)OCC23C1C(C)C4O", "note": "(stereo not given)", "Potency": "0.291 µM (active)"}
{"smiles": "O=Cc1cn(Cc2ccc(F)cc2Cl)c2ccccc12", "Potency": "9.2 µM (active)"}
